Drawing on ChEMBL document CHEMBL1961873, “Compounds: GSK PKIS; Assays: Nanosyn kinase panel” (2012), this text covers inhibition for 18 compounds.

Molecules are shown by their SMILES.
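Further: values are mean percent inhibition of PDGFRA.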

Chain of Platelet-derived growth factor receptor alpha (Homo sapiens) (P16234 whole entry): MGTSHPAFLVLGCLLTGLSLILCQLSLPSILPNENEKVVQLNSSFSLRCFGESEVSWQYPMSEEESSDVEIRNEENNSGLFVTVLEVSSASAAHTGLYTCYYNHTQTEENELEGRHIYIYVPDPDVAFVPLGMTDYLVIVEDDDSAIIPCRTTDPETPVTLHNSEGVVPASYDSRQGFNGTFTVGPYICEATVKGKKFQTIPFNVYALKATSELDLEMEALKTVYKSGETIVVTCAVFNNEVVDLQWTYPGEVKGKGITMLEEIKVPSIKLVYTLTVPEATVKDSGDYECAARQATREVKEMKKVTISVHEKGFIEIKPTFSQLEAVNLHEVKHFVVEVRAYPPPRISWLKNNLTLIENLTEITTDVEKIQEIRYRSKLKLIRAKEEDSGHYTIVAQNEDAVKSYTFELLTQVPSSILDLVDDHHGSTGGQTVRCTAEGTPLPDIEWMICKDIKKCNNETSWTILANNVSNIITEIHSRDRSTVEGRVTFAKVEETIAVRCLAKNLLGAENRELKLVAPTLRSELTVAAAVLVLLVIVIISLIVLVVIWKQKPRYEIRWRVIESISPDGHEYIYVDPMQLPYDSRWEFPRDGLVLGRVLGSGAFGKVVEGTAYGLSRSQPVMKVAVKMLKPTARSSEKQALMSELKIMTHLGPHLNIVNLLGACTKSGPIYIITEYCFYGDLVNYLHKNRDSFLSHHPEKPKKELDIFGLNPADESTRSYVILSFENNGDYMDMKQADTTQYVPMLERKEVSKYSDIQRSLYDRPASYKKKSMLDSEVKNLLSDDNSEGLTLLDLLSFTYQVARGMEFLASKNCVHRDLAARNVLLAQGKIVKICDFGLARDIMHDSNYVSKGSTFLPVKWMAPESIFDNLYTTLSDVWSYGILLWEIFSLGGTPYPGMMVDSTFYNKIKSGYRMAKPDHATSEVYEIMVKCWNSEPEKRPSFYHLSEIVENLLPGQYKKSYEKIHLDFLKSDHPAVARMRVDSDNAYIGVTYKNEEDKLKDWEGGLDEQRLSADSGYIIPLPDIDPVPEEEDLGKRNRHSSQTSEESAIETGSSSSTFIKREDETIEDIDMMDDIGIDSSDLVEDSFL

The assay has as its target Platelet-derived growth factor receptor alpha (Homo sapiens) (UniProt P16234). To be noted: at 1 µM.
Broadly, the inhibition is the drop in the measured response relative to a control, in per cent. In turn, `c1ccc(-c2n[nH]cc2-c2ccnc(-c3ccc(OCCN4CCOCC4)cc3)c2)nc1` yielded an inhibition of 58.7%.
For the compound `Cc1ccc(NC(=O)c2ccoc2)cc1-c1ccc(C(=O)NCC2CC2)cc1`, the inhibition turned out to be 4.97%.
Consider `CCS(=O)(=O)c1ccc(OC)c(Nc2ncc(-c3cccc(-c4ccccc4F)c3)o2)c1`, for which the inhibition came to 49.7%.
For `Clc1ccc(CNc2nccc(-c3cnn4ncccc34)n2)cc1`, the inhibition amounted to 15.4%.
In the case of `COc1ccc2cc(-c3c(-c4ccncc4)nc(-c4ccc(S(C)(=O)=O)cc4C)n3C)ccc2c1`, the inhibition turned out to be 23.6%.
The compound `CNC(=O)c1cncc(/C=C/c2c(C)cccc2C)c1` yielded an inhibition of 34.4%.
Consider `CS(=O)(=O)CCNCc1cc(-c2cc3c(Nc4ccc(OCc5cccc(F)c5)c(Cl)c4)ncnc3s2)cs1`, for which the inhibition came to 13.6%.
As to `CCS(=O)(=O)c1ccc(OC)c(Nc2ncc(-c3ccccc3Cl)o2)c1`, the inhibition is 16.2%.
For `Fc1ccc(-c2ncn(CCCN3CCOCC3)c2-c2ccncc2)cc1` the value was 7.26%; for `COc1cccc(/C=N/Nc2ncnc3c2cnn3-c2cccc(OC)c2)c1`, 14.9%.
In the case of `CN(C)CCOc1ccc(-c2cc(-c3ccc4c(c3)CCC4=NO)c(-c3ccncc3)o2)cc1` it was 9.14%.
In turn, `NS(=O)(=O)c1ccc(Nc2cc(-c3ccc(O)c(F)c3)n[nH]2)cc1` came in with an inhibition of 61.5%.
For `NC(=O)c1cc(-c2ccc(F)cc2)cc(-c2ccncc2)c1N` the value was 7.4%.
Regarding `COc1cc2ncn(-c3cc(OCCc4ccccc4)c(C(N)=O)s3)c2cc1OC`, the inhibition amounted to 51.4%.
For `O=C(Nc1n[nH]c2cc(-c3cc(F)ccc3F)ccc12)C1CC1` the value was 18.3%; for `COc1ccc2ncn(-c3cc(O[C@H](C)c4ccccc4Cl)c(C(N)=O)s3)c2c1`, 23.1%.
On to `CN(C)CCCNc1nccc(-c2c(-c3ccc(F)cc3)nn3cc(C(F)(F)F)ccc23)n1`, for which the inhibition worked out at 18.6%.
In the case of `O=C(Nc1n[nH]c2nc(-c3ccco3)ccc12)C1CC1`, the inhibition is 10.6%.
